Screening data as filed in PubChem.
Compounds with a hit are over-represented: about 10% of the library has one in this group of screens.
GLS inhibitor: glutaminase GLS (human) inhibition; O94925; GLS enzymatic activity, qHTS titration; Potency, µM (titrated, usually from 45.5 µM), for inactives: at the top dose activity change, negative = inhibition, usual class: inhibitors; 410,000 compounds, 0.21% hits; further: on the % scale 0 is the no-effect control and ±100 the full control effect
Target sequence (O94925 whole entry, looked up): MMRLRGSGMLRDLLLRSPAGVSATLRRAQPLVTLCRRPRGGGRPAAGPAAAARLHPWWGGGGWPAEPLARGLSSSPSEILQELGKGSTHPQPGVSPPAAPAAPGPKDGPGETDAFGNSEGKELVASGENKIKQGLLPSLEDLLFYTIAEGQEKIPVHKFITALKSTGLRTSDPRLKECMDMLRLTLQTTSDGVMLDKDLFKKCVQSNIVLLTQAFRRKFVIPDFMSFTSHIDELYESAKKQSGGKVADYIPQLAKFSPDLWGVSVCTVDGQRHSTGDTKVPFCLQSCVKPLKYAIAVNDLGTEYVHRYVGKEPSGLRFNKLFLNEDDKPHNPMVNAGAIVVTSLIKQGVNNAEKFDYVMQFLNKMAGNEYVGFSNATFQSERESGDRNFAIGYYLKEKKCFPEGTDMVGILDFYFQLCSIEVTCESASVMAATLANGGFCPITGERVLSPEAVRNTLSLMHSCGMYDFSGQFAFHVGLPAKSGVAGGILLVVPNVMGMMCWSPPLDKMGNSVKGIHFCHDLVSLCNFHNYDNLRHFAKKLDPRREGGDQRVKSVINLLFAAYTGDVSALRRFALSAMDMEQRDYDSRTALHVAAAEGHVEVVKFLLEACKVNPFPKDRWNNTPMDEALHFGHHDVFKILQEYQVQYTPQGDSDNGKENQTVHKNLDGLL
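hKGA in 45 mM KH2PO4 (pH 8.2), 0.02% Tween-20 with compound, then 1mM L-Glutamine (stock as added) plus glutamate oxidase/HRP/Amplex red coupling mix. Fluorescence read initially and after 30 min at RT; signal change reflects glutamate formation.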
JMJD2A Tudor inh: blocks the human JMJD2A Tudor domain; AlphaScreen JMJD2A-Tudor / H3K4me3 peptide binding; Potency, µM (highest dose often 114 µM), for inactives: at the top dose activity change, negative = inhibition, most hits filed as inhibitors; 390,000 compounds, 4.4% hits; AID 504339; further: on the % scale 0 is the no-effect control and ±100 the full control effect; nearly all actives have a fitted effect of over 50% in size
G9a block: G9a (human) methyltransferase inhibition. Q96KQ7. G9a H3K9 monomethylation, AlphaScreen, 2 h. Potency, µM (highest dose often 102 µM), for inactives: top-dose activity, negative = inhibition, most hits filed as inhibitors. 350,000 compounds, 8.8% hits. AID 504332; further: on the % scale 0 is the no-effect control and ±100 the full control effect; nearly all actives have a fitted effect of over 75% in size
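Step 1: enzyme (final 20 nM) with compound, 15 min RT. Step 2: substrate peptide 500 nM and SAM 20 uM, 2 h RT. Step 3: anti-H3K9me1 antibody and AlphaScreen beads, 10 min, then plate read.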
L3MBTL1 inh: blocks human L3MBTL1; Q9Y468; 230,000 compounds, 0.66% hits; AlphaScreen L3MBTL1–H3K9me1 peptide binding; Potency, µM (highest dose often 57.1 µM), without a hit: at the highest dose activity, negative = inhibition, usual class: inhibitors; further: on the % scale 0 is the no-effect control and ±100 the full control effect; nearly all actives have a fitted effect of over 60% in size
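Read-out is AlphaScreen signal from streptavidin donor and nickel chelate acceptor beads (10 ug/mL final each) bridging L3MBTL1 (50 nM) and biotinylated K9-monomethylated H3(1-15) peptide (75 nM), after 30 min compound exposure at room temperature.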
BAZ2B block: inhibitors of human BAZ2B bromodomain; Q9UIF8; 360,000 compounds, 4.4% hits; Potency, µM (titrated, usually from 114 µM), inactives show at the highest dose activity change, negative = inhibition, usual class: inhibitors; AlphaScreen BAZ2B-H3K14Ac peptide displacement; further: on the % scale 0 is the no-effect control and ±100 the full control effect; nearly all actives have a fitted effect of over 60% in size
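In this displacement format the biotinylated H3(5-23) peptide acetylated at Lys14 serves as ligand at 50 nM, with BAZ2B at 50 nM in PBS pH 7.4 containing 0.01% Tween-20. Donor and acceptor beads are 10 ug/mL final.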
HP1b binding inh: HP1-beta chromodomain-methylated histone interaction inhibition | P83916 | AlphaScreen HP1-beta / biotin-H3K9me3 peptide binding | Potency, µM (doses to about 114 µM), inactives show at the top dose activity change, negative = inhibition, usual class: inhibitors | 390,000 compounds, 0.56% hits; further: nearly all actives have a fitted effect of over 70% in size
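AlphaScreen: HP1-beta (50 nM) preformed 30 min with biotin-H3(1-18)K9me3 peptide (50 nM) in PBS pH 7.4, 0.01% Tween-20. Compound added for 30 min at RT, then streptavidin donor/nickel chelate acceptor beads (10 ug/mL) for 30 min.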
* hit, by the source's call; ? = inconclusive; . = no result shown; [ ] = dose if it differs, or a comment. The call rests on the fitted dose curve; in most records, active means well fitted curve in the direction sought with a large enough effect; inconclusive means small, poorly fitted or top-dose-only effect, or another doubt; inactive means no such curve, though single readings can be large; an effect the other way counts as inactive or inconclusive. Potency means the concentration at half of the fitted maximal effect.

SMILES	GLS inhibitor	JMJD2A Tudor inh	G9a block	L3MBTL1 inh	BAZ2B block	HP1b binding inh
O=C(N/N=C/c1cc(Cl)cc([N+](=O)[O-])c1O)C1CC1	1%	-30%	?	-21%	-31%	3%
COc1cc(CN2CCN(Cc3ccc4cc(F)ccc4n3)CC2CCO)cc(OC)c1 (stereo not given)	0%	-26%	-6%	-3%	-4%	21%
CCOC(=O)c1c[nH]n(-c2ccc(C)cc2)c1=O	-15%	-15%	50µM*	-17%	-46%	40%
CCOc1ccc(NC(=S)NCc2ccc3c(c2)OCO3)cc1	0%	-27%	10µM*	-19%	?	23%
COc1ccc(-n2c(-c3ccc(Cl)cc3)cc3c2CC(C)(C)CC3=O)c(OC)c1	0%	14µM*	13µM*	.	11µM*	?
Cc1cc(C)c2c(n1)nn1c(C)c(CCC(=O)Nc3cccc(C)c3C)c(C)nc21	-2%	-5%	-9%[59 µM]	.	3%	37%
CCOc1ccc(-n2c(-c3ccco3)nc3c(cnn3-c3ccc(C)cc3)c2=O)cc1	-3%	-14%	8%	-2%	-16%	28%
CC(C)(C)c1csc(NC(=O)Cn2c(=O)oc3ccccc32)n1	-12%	6%	11µM*	-9%	-20%	-27%
CCOc1ccc(N(C)C(=O)CS(=O)(=O)c2cccc3nsnc23)cc1	1%	-6%	1%[59 µM]	.	6%	23%[57 µM]
Clc1cc(NCc2cccs2)ccc1N1CCOCC1	11%	?	11µM*	-6%	50µM*	-23%
CC(=O)N/C(=C\c1ccccc1)C(=O)OCc1ccccc1	0%	-13%	.	.	5%	29%
Cc1cccc(NC(=S)N(CCCN2CCOCC2)Cc2cn(C)c3ccccc23)c1	11%	?	?	?	?	-19%
Cc1ccc(OCC(=O)N2CCN(S(=O)(=O)c3ccc(Cl)cc3)CC2)c([N+](=O)[O-])n1	-12%	-15%	40µM*	-4%	-6%	12%
O=c1cc(CCl)nc2sc3ccccc3n12	-21%	50µM*	?	?	50µM*	-14%
CCC(CC)c1nnc(NC(=O)CN2C(=O)c3ccccc3C2=O)s1	-14%	-1%	45µM*	6%	-16%	7%
COc1ccc(-c2ccc(OC)c([C@H]3[C@@H]4C=CCC[C@@]4(C)C(=O)N3Cc3ccccc3)c2)cc1OC	-4%	?	-24%[59 µM]	.	?	-1%
CCN(C(=O)c1cccn(Cc2cccc(Cl)c2)c1=O)c1ccccc1	2%	-5%	27%[59 µM]	.	3%	30%[57 µM]
Cc1cc(OCCCSc2nc(-c3ccc(C(C)(C)C)cc3)nc3cc(=O)[nH]n23)ccc1Cl	-20%	32µM*	-1%[59 µM]	.	28µM*	?
Cc1ccc(NC(=O)C2CCC(CNS(=O)(=O)c3ccc4c(c3)CCCC(=O)N4)CC2)c(C)c1 (stereo not given)	0%	-1%	12%[59 µM]	.	-4%	19%
COc1ccc(C2C(C(=O)c3sc(C)nc3C)=C(O)C(=O)N2CCN(C)C)cc1OC (stereo not given)	-7%	-9%	-27%[12.7 µM]	1%	4%	53%
COc1cccc(C(=O)NCCS(=O)(=O)N2CCc3ccccc3C2)c1	4%	-15%	-40%	0%	6%	16%
CN1C=CC=C/C1=C1\SC(=S)N(C2CCCCC2)C1=O	0%	40µM*	16µM*	-30%	40µM*	-54%
CCOc1ccc(NC(=O)C2Cc3ccccc3N2C(=O)c2ccccc2)cc1 (stereo not given)	1%	-3%	?	.	-3%	57%
Cc1nn(-c2ccccc2)c2c1C(c1ccccc1)C(C#N)=C(N)O2 (stereo not given)	-8%	-15%[11.4 µM]	?	-6%	?	-8%
COc1cc(C2CC(=O)Oc3c(C(CCN4CCCC(C)C4)c4ccc(N(C)C)cc4)c(OC)cc(OC)c32)cc(OC)c1OC (stereo not given)	29%	40µM*	?	.	35µM*	?
SMILES	GLS inhibitor	JMJD2A Tudor inh	G9a block	L3MBTL1 inh	BAZ2B block	HP1b binding inh
COc1cc(C2c3sc(=O)[nH]c3SC3C4CCC(C4)C23)ccc1O (stereo not given)	3%	?	13µM*	-12%	?	?
CC(=O)c1c(C)[nH]c(C(=O)CSc2nnc(-c3ccc(Cl)cc3)n2CC2CCCO2)c1C (stereo not given)	2%	79µM*	50µM*	.	-10%	9%
Cc1c(CN(C)C)c2c(n1C)C(=O)c1ccc(Br)cc1-2	2%	?	?	-13%	?	-4%
O=[S+]([O-])(NC[C@H]1CCC[C@H](CN[S+](=O)([O-])c2c(F)cccc2F)C1)c1ccc2c(c1)OCCO2	.	-14%	.	.	.	.
O=C(O)CCc1ccc(-c2cccs2)n1CCc1ccccc1	0%	?	.	-17%	28µM*	34%
CCOC(=O)NC(N(O)c1cccc(Cl)c1)C(Cl)(Cl)Cl (stereo not given)	0%	-26%	40µM*	-4%	-29%	-11%
COC(=O)c1sccc1S(=O)(=O)N1CCN(c2cccc(C)c2)C(C)C1 (stereo not given)	18%	-30%	2%[59 µM]	.	-38%	-11%
COc1cc(CNn2c(C)n[nH]c2=S)cc(Cl)c1OCC(=O)NC(C)(C)C	-25%	56µM*	.	7%	-7%	52%
COc1ccccc1OCC(=O)NNC(=S)NC(=O)c1ccco1	19%	79µM*	?	.	55%	4%
O=S(=O)(NCCS(=O)(=O)N1CCN(c2ccccc2F)CC1)c1ccc(Cl)cc1	-2%	-21%	3%[59 µM]	.	4%	22%[57 µM]
O=C(Nc1ccc(S(=O)(=O)N(Cc2ccccc2)c2ccccc2)cc1)c1ccc([N+](=O)[O-])cc1	-7%	-33%	?	.	-19%	-19%
Cc1ccc(-c2nnc(C3CCN(S(=O)(=O)c4ccc(C)c(C)c4)CC3)o2)cc1	4%	-15%	?	.	-17%	44%
CCCN(CCC)C(=O)c1nn(C)c2c1CSc1ccc(C)cc1-2	-6%	8%	-18%[59 µM]	.	10%	-3%
COc1cccc(CNC(=O)C2CCN(S(=O)(=O)c3ccc4c(c3)CCCN4C(C)=O)CC2)c1	2%	-6%	3%[59 µM]	.	2%	30%[57 µM]
N#Cc1ccc(CN2CC[C@@]3(CCCN(S(=O)(=O)c4ccccc4)C3)C2)cc1	.	.	4%[12.7 µM]	.	.	.
OC(COc1ccc(F)cc1)CN1CCN(CC(O)COc2ccc(F)cc2)CC1 (stereo not given)	8%	-11%	14%	.	1%	66%
CC(C)CCn1c(=O)c2sccc2n2c(CCCC(=O)Nc3ccc(C(C)C)cc3)nnc12	-13%	-16%	-5%[59 µM]	.	0%	11%
COc1cc2c(cc1OC)C(Cc1ccc(O)cc1)N(C)CC2 (stereo not given)	?	-18%	50µM*	0%	-3%	5%
O=C(O)c1cc2c(cc1NC(=O)c1ccccc1C(F)(F)F)OCCCO2	-15%	-7%	1%	.	-26%	25%
O=C(CN1CC(=O)Oc2ccccc21)NCc1ccco1	61%	-28%[11.4 µM]	?	2%	45µM*	6%
